Drawing on PubChem BioAssay (Tox21), this text covers Potency and max activation for 21 compounds.

A number with no mark means an inactive call. Results filed as inconclusive are left out. Activity calls are given as the source filed them. Unless noted, calls follow the shape of the dose curve; as a rule, active = well fitted curve in the direction sought with a large enough effect in the repeat runs; inconclusive = weak or mixed curves; inactive = no such curve, though single readings can be large; an effect the other way counts as inactive or inconclusive.

Assay [1] is described as follows: Human pregnane X receptor (PXR) small molecule agonists, qHTS cell viability counter screen (AID 1346977). Also: nearly all actives have a fitted effect of over 50% in size. Also: potency is read from the fitted curve at half-maximal effect. A digest of the protocol: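 PXR-Luc HepG2 cells in medium with 5% charcoal-stripped FBS were pre-incubated 5hr, then exposed to compounds for 24hr at 37C. Viability was read in the same wells by CellTiter-Fluor fluorescence, reagent added after 23hr with a 1hr incubation.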
A general note: qHTS replaces the single test concentration by a dilution series.

Assay [2] is described as follows: Caspase-3/7 induction in HepG2 cells by small molecules, qHTS assay (AID 1346978). Also: nearly all actives have a fitted effect of over 15% in size. Also: potency is read from the fitted curve at half-maximal effect. A digest of the protocol:
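Wild-type HepG2 cells, 2,000/well, settled 5 hr at 37 C and 5% CO2, then compound-treated for 17 hr; caspase-3/7 activity read by luminescent Caspase-Glo 3/7 after 30 min at room temperature.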

Assay [3] in a line: Caspase-3/7 induction in CHO-K1 cells by small molecules, qHTS cell viability counter screen (AID 1346979). Also: nearly all actives have a fitted effect of over 35% in size. Also: potency is read from the fitted curve at half-maximal effect. A digest of the protocol: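 Wild-type CHO-K1 cells were seeded at 1,500 per well, rested 5hr at 37 C, then exposed to compounds in DMSO. After 16hr, CellTiter-Fluor reagent was added and fluorescence read 1hr later as the viability measure.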
Assay [4] can be described thus: Caspase-3/7 induction in CHO-K1 cells by small molecules, qHTS assay (AID 1346980). Also: nearly all actives have a fitted effect of over 15% in size. A digest of the protocol:
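Wild-type CHO-K1 cells exposed to compounds for 17hr at 37 C, 5% CO2. Caspase-3/7 activity then measured by Caspase-Glo 3/7 luminescence after 30min at room temperature.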

Assay [5] has as its target Nuclear receptor subfamily 1 group I member 2 (Homo sapiens) (UniProt O75469). Description: Human pregnane X receptor (PXR) small molecule agonists, qHTS assay (AID 1346982). Also: nearly all actives have a fitted effect of over 35% in size. Also: potency is read from the fitted curve at half-maximal effect. In short, it runs like this:
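Luciferase signal from ONE-Glo (30 min, room temperature) measured activation of hPXR-driven CYP3A4 reporter expression in PXR-Luc HepG2 cells treated with compounds for 24 hr at 37 C.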

Assay [6] deals with Acetylcholinesterase (Homo sapiens) (UniProt P22303). Description: Acetylcholinesterase (AChE) small molecule antagonists: colormetric cell-based qHTS assay (AID 1347395; calls by dose curve; also: nearly all actives have a fitted effect of over 30% in size; also: potency is read from the fitted curve at half-maximal effect). A digest of the protocol:
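SH-SY5Y cells, plated overnight at 37 C, were exposed to compounds for 30 min at 37 C and 5% CO2. Acetylthiocholine plus DTNB was then added, and thiocholine from endogenous AChE was quantified colorimetrically after 90 min at 37 C.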

A short description of assay [7]: Caspase-3/7 induction in HepG2 cells by small molecules, qHTS cell viability counter screen (AID 1346981). Also: nearly all actives have a fitted effect of over 30% in size. Also: potency is read from the fitted curve at half-maximal effect. In short, it runs like this: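 HepG2, WT, 2,000 cells/well; 5 hr pre-incubation 37 C/5% CO2; compound pin-transferred from DMSO; 16 hr exposure; CellTiter-Fluor, 1 hr; fluorescence read.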
In assay [8] the target is Nuclear receptor subfamily 1 group I member 2 (Rattus norvegicus) (UniProt Q9R1A7). Description: Rat pregnane X receptor (rPXR) activation by small molecules, qHTS assay (AID 1346983). Also: nearly all actives have a fitted effect of over 20% in size. Conditions: rPXR luciferase reporter cells, One-Glo luminescence, 24 h; max activation: active compounds read high. A digest of the protocol:
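Cell-based rPXR activation assay: rPXR cells, 2,000 per well, rested 5hr at 37 C, then exposed to compounds in DMSO for 24 hr at 37 C. Luciferase activity read by One-Glo luminescence after 30 min at room temperature.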

The target of assay [9] is Nuclear receptor subfamily 1 group I member 2 (Homo sapiens) (UniProt O75469). Description: CYP3A4 induction through human pregnane X receptor (PXR) by small molecules, qHTS assay (AID 1346984). Also: nearly all actives have a fitted effect of over 40% in size. In short, it runs like this:
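Luminescence readout: luciferase signal after One-Glo (30 min, room temperature), following 3 h at 37C with 3uM final Luciferin-IPA P450 substrate. Cells were DPX-2 (HepG2, PXR/CYP3A4-luc co-transfected) dosed for 24 h.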

Assay [10] shares this target. Description: Human pregnane X receptor (PXR) activation by small molecules, qHTS assay (AID 1346985). Also: nearly all actives have a fitted effect of over 40% in size. Also: potency is read from the fitted curve at half-maximal effect. A digest of the protocol: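 DPX-2 cells (HepG2 co-transfected with a PXR response element and a CYP3A4-promoter luciferase construct) were seeded at 2,000 per well, rested 5 hr at 37C, then exposed to DMSO-dissolved compounds for 24 hr. Activation was read as luciferase luminescence.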
% is scaled to controls: 0 for no effect and ±100 for the full control effect.

Chain of Acetylcholinesterase (Homo sapiens) (P22303 whole entry, looked up): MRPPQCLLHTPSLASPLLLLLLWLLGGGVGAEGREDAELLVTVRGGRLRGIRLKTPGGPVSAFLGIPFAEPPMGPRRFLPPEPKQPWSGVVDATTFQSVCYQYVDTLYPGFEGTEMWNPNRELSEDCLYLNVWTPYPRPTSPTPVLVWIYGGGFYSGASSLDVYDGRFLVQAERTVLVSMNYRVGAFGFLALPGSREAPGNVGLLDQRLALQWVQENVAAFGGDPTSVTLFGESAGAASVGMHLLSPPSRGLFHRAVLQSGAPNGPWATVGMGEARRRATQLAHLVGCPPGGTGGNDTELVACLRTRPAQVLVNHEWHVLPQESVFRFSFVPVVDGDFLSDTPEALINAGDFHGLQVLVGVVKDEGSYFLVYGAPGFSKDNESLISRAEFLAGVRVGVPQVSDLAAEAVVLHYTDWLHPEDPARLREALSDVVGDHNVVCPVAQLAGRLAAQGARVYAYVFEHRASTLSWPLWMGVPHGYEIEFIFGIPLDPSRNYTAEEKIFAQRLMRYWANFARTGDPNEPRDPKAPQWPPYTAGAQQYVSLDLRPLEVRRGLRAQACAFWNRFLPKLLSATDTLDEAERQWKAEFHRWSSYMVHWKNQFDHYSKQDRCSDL
Chain of Nuclear receptor subfamily 1 group I member 2 (Homo sapiens) (O75469 whole entry, looked up): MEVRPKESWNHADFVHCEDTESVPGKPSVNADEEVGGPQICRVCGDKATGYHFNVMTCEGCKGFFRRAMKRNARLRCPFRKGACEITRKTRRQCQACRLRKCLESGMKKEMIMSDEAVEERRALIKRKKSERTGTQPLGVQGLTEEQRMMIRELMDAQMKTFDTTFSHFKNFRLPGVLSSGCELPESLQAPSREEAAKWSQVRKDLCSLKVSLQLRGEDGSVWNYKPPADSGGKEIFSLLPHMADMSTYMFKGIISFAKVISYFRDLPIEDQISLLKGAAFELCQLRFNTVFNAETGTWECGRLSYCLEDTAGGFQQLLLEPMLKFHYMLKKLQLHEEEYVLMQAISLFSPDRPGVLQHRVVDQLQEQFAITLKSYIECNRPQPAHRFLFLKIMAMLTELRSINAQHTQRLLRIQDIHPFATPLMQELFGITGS
Chain of Nuclear receptor subfamily 1 group I member 2 (Rattus norvegicus) (Q9R1A7 whole entry, looked up): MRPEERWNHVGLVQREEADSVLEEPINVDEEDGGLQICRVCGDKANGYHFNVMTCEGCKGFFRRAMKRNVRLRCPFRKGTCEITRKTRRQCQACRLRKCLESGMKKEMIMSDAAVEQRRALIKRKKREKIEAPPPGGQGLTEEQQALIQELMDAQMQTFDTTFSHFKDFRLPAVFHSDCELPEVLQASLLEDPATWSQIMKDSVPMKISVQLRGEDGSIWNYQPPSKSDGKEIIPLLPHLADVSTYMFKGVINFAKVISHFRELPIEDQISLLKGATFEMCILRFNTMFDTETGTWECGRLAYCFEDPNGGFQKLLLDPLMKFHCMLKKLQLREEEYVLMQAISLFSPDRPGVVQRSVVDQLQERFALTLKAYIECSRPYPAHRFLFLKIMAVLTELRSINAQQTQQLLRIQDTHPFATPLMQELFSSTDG

Regarding `CC(C)(C)c1ccc(CSc2cnn(C(C)(C)C)c(=O)c2Cl)cc1`, the Potency in assay [1] is 0.122 µM (active); in assay [3], 0.0172 µM (active). The Potency result in [2], in assay [4], in assay [5] and in assay [6] was “inactive” in each case.

As to `CC(C)[C@H](C(=O)O[C@H](C#N)c1cccc(Oc2ccccc2)c1)c1ccc(Cl)cc1`, the Potency entry in assay [1], in assay [2], in [4] and in assay [7] was “inactive” in each case. Further, the Potency in [5] was 4.32 µM (active).

With `C=CC(=O)OCC(COC(=O)C=C)(COC(=O)C=C)COC(=O)C=C`, the Potency in assay [1] is 12.2 µM (active); in [2] it was 15.4 µM (active); in assay [3], 3.86 µM (active); in [7], 15.4 µM (active). Further, the Potency result in assay [6] was “inactive”.

As for `c1ccc2c(c1)OCC(C1=NCCN1)O2` (stereo not given), the Potency in assay [1] is 26.6 µM (active); in [3], 23.7 µM (active). Besides, the Potency entry in [2], in [4] and in [6] was “inactive” throughout.

`CC(=O)O[C@H]1CC[C@@]2(C)C(=CC[C@@H]3[C@@H]2CC[C@]2(C)C(=O)CC[C@@H]32)C1`: the Potency result in assay [1], in [2], in assay [4], in assay [7], in assay [9] and in [10] was “inactive” in each case. In addition, the Potency result in assay [6] was “inactive”. Further, in [5], the Potency is 54.5 µM (active). Besides, the max activation in [8] was -1.42%.

In the case of `CCCCCCCCCCCCCC[P+](CCCCCC)(CCCCCC)CCCCCC` (tested in a mixture with another compound), the Potency is 3.86 µM (active) in assay [1]; 19.3 µM (active) in [2]; 4.33 µM (active) in assay [3]; 24.3 µM (active) in [7]; 2.17 µM (active) in [5].

As to `C=COCCCl`, the Potency entry in assay [1], in [2], in [3], in assay [4] and in assay [5] was “inactive” in each case.

For `CCN(CC)C(=S)[S-].CCN(CC)C(=S)[S-].[Zn+2]`, the Potency in [1] was 1.71 µM (active); in assay [2], 1.08 µM (active); in [3] it was 2.41 µM (active); in [7], 27.1 µM (active); in assay [5], 4.29 µM (active). For the same compound, the Potency result in assay [6] is “inactive”.

For `Oc1ccc(I)cc1`, the Potency entry in [1], in assay [2], in assay [3], in assay [4], in assay [5] and in assay [6] was “inactive” throughout.

Turning to `COP(=O)(OC)SCn1c(=O)oc2cc(Cl)cnc21`, the Potency in assay [1] was 30.6 µM (active); in [6] it was 3.56 µM (active). The Potency entry in assay [2], in [3] and in assay [4] was “inactive” throughout.

For the compound `O=C1NCN(c2ccccc2)C12CCN(CC1COc3ccccc3O1)CC2` (stereo not given), the Potency result in assay [1], in assay [2], in [4] and in assay [7] was “inactive” each time. In addition, in [5], the Potency was 5.96 µM (active).

On to `Clc1ccc(C(Cl)(Cl)Cl)c(Cl)c1`, for which the Potency result in assay [1], in assay [2], in assay [3], in assay [4] and in [5] was “inactive” each time.

In the case of `ClC(Cl)=C(Cl)Cl`, the Potency entry in assay [1], in assay [2], in assay [3], in [4], in [5] and in [6] was “inactive” throughout.

As to `CN(C)S(=O)(=O)N(SC(F)(Cl)Cl)c1ccccc1`, the Potency was 24.3 µM (active) in assay [1] and 7.7 µM (active) in [3]. In addition, the Potency result in [2], in assay [4], in assay [5] and in assay [6] was “inactive” throughout.

Turning to `C[C@H]1CC[C@@H]2[C@@H](C)[C@H]3[C@H](C[C@H]4[C@@H]5CC=C6CC(O[C@@H]7O[C@H](CO)[C@H](O)[C@H](O[C@@H]8O[C@H](CO)[C@@H](O)[C@H](O)[C@H]8O)[C@H]7O[C@H]7O[C@@H](C)[C@H](O)[C@@H](O)[C@H]7O)CC[C@]6(C)[C@H]5CC[C@]34C)N2C1` (stereo not given in full), the max activation in assay [8] was -11.8%. The Potency result in [10] was “inactive”.

Turning to `Cc1c(Cl)c(=O)oc2cc(OP(=O)(OCCCl)OCCCl)ccc12`, in assay [8], the max activation was 8.02%.

For `CCOC(=O)C1(c2ccccc2)CCN(CCC(C#N)(c2ccccc2)c2ccccc2)CC1`, the Potency in assay [10] is 1.12 µM (active).

In the case of `CC(C)OC(=S)S`, the Potency entry in assay [1] was “inactive”. The figures for the Potency in assay [3] and in assay [5] were 27.3 µM (active) and 17.2 µM (active), respectively.

For the compound `Clc1ccc(C(c2ccccc2Cl)C(Cl)(Cl)Cl)cc1` (stereo not given), the Potency result in [1], in assay [7] and in assay [6] was “inactive” each time.

Take `Cc1cccc(OP(=O)(Oc2cccc(C)c2)Oc2cccc(C)c2)c1`: the Potency result in assay [2], in assay [3], in [4], in assay [7] and in assay [6] was “inactive” throughout. The Potency in assay [5] is 30.6 µM (active).

Consider `CN(C)c1ccc(N=Nc2ccccc2)cc1`, for which the Potency result in assay [2] and in [4] was “inactive” throughout. Moreover, the figures for the Potency in assay [3], in [7] and in [5] were 30.7 µM (active), 48.6 µM (active) and 7.7 µM (active), respectively.
